High-throughput results (PubChem)
In the library only some 3.6% were active in any assay of this set; here they are far more common.
Pf apPOL block – Pf-apPOL DNA polymerase inhibition. Recombinant Pf-apPOL, molecular beacon fluorescence, 1.5 h. inhibition, % at 10 µM. 0.25% of 210,000 active. AID 1794808
mHTT-CaM PPI inh – disrupts binding of mutant huntingtin to calmodulin; 3.6% of 190,000 active; inhibition, % at 15 µM; P42858; AID 1671202; AlphaScreen His-mHTT/GST-CaM binding, luminescence
Target sequence (P42858 whole entry, looked up, change not shown): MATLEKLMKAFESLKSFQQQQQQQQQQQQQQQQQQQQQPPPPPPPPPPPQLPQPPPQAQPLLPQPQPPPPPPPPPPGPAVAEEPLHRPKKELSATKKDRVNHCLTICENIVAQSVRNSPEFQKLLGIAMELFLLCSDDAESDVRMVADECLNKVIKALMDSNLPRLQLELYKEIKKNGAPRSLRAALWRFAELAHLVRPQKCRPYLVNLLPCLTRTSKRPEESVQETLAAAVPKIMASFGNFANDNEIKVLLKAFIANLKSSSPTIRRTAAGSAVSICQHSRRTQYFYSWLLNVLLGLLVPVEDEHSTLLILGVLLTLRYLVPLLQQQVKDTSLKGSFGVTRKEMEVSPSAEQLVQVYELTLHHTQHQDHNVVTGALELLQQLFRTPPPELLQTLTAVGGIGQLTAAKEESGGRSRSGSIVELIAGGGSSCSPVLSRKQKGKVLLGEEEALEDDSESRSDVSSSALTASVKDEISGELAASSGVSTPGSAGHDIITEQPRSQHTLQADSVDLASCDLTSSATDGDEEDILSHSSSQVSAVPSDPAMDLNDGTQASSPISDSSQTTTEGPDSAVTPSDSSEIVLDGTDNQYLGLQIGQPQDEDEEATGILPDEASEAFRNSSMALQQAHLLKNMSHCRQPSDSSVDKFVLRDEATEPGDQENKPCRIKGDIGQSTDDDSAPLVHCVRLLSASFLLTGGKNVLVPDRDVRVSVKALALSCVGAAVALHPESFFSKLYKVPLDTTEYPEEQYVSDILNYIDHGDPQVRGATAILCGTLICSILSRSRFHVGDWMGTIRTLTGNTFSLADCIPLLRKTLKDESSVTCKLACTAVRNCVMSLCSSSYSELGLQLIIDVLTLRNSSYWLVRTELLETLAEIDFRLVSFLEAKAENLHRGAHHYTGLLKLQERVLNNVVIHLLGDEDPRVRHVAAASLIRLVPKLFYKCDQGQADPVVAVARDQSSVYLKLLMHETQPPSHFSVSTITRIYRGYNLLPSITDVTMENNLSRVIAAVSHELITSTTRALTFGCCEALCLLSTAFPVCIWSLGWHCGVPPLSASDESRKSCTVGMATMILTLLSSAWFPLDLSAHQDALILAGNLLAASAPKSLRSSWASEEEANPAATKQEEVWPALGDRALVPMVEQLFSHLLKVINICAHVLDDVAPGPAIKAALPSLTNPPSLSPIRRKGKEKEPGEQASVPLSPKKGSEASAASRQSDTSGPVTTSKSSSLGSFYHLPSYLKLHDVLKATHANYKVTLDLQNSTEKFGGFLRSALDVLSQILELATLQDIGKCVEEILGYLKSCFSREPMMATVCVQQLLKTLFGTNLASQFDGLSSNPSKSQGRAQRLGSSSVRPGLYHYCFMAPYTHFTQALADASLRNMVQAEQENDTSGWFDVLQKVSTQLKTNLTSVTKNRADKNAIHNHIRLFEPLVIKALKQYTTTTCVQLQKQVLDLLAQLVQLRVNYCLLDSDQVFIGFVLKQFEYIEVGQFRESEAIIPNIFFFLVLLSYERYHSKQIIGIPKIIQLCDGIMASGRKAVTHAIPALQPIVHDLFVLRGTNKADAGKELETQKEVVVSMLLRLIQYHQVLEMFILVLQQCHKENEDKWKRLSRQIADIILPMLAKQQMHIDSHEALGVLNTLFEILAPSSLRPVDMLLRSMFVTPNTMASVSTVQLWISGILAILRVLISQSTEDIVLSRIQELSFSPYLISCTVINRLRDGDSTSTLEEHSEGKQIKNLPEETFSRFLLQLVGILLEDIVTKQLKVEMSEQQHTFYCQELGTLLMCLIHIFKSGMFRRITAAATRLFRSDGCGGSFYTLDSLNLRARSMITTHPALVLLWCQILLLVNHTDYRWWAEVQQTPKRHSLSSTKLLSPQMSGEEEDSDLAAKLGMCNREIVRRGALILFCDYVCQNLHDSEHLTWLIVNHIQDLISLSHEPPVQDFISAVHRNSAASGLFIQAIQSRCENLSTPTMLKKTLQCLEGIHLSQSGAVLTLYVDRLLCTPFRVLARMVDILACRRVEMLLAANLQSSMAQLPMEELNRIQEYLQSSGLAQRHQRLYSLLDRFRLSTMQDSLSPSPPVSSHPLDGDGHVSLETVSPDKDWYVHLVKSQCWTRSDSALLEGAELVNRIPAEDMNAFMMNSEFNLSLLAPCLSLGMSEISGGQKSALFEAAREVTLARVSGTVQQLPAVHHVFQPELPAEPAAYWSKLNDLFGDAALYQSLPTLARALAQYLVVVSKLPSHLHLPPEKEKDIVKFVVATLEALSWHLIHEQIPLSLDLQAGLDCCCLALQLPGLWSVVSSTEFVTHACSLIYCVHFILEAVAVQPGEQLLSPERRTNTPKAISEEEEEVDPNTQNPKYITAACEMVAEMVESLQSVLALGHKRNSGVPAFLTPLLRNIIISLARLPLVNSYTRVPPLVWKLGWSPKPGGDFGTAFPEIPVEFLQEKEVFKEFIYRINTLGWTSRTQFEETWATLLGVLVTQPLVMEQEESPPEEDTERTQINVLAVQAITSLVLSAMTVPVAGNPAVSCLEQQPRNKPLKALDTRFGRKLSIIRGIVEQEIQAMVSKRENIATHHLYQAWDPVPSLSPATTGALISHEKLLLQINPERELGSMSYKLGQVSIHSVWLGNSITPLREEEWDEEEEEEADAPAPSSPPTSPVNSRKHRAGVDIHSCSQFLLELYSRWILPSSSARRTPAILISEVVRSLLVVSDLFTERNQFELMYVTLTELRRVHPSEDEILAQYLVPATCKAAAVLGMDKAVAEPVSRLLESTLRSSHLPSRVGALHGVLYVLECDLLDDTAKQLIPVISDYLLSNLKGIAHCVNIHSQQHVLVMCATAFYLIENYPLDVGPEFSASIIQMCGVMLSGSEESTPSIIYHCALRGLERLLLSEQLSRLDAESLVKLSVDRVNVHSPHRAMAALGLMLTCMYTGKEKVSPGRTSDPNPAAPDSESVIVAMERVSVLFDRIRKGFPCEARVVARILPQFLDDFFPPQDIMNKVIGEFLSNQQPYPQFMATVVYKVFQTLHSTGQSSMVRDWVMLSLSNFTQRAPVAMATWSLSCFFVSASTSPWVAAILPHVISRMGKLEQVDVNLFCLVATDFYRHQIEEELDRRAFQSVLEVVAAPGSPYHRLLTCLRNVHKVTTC
Large screens that a line does not name were inactive. Rule as the data show it: active = inhibition above about 50%; inactive = the rest.

O=C(Nc1cnccn1)c1c(O)c2c(n(C3CC3)c1=O)CCCC2	none (no result: Pf apPOL block)
CC(=O)c1cccc(N2COc3ccc(Cl)cc3C2)c1	none
Cn1ncc(N2CCCC(C(=O)NCCCN3CCCC3=O)C2)cc1=O (stereo unspecified)	mHTT-CaM PPI inh 100.3
Cc1[nH]nc2c1C(c1ccc(-c3ccccc3Cl)o1)C(C#N)=C(N)O2 (stereo unspecified)	mHTT-CaM PPI inh 50
COc1cc(OC)cc(C(=O)N2CCC3(CC2)NC(=O)c2ccc(F)cc2N3C)c1	none
CCOC(=O)CC1(NC(=O)N2CCCC2c2ccccc2C)CCCCC1 (stereo unspecified)	none
Nc1ccc(C(=O)Nc2ccc(-c3nc4ccc(NC(=O)c5ccc(N)cc5)cc4[nH]3)cc2)cc1	mHTT-CaM PPI inh 52.2
COc1cc(CN2CCCC2c2cc(C)on2)ccc1O (stereo unspecified)	none
O=C(CCCCCn1nnc2ccccc2c1=O)NCc1ccc(F)cc1	none
O=C(Nc1ccc(Br)cc1F)N1CCCC1c1ccc(F)cc1 (stereo unspecified)	none
CSc1ccc(C2N(c3cccc(Cl)c3)C(=O)C3CCCN32)cc1 (stereo unspecified)	none
O=C(NCc1ccccc1Cl)c1ccc(NS(=O)(=O)c2ccccc2)cc1	none
O=c1/c(=C/c2ccccc2O)sc2n1CN(c1ccc(F)cc1)CN=2	none
CCC(=O)N1CCC(COc2ccccc2C(=O)N2CCCC2)CC1	none
CC1(C)CC(=O)C2=C(C1)Nc1ccccc1N(C(=O)C(F)(F)F)C2c1cccc(O)c1 (stereo unspecified)	none
Cc1ccc2c(C(=O)NCc3ccccc3C)cc(NC(=O)C(C)C)cc2n1	mHTT-CaM PPI inh 54
CC(=O)c1ccc(OCc2cn(CC(=O)c3ccc(O)cc3)nn2)cc1	none
Cc1ccc(C)c(Oc2cc(NC(=O)CCCn3nc(C)c([N+](=O)[O-])c3C)cc([N+](=O)[O-])c2)c1	none
COc1ccccc1CNCc1cccc(C(F)(F)F)c1	none
CC1(C(=O)O)COC(c2ccc([N+](=O)[O-])cc2)OC1 (stereo unspecified)	none
N#Cc1nc(COc2ccccc2Cl)oc1NCc1cccnc1	none
Cn1c(COc2ccccc2)nn(C2c3ccccc3Oc3ccccc32)c1=S	mHTT-CaM PPI inh 54.3 (no result: Pf apPOL block)
COc1ccc(N2CC(c3nnc(NC(=O)c4ccc(C(C)(C)C)cc4)o3)CC2=O)cc1 (stereo unspecified)	none
C[N+](C)(C)CC(O)COc1ccc(C23CC4CC(CC(C4)C2)C3)cc1 (stereo unspecified)	none
Oc1ccccc1C1Oc2ccccc2C2CC(c3cccs3)=NN21 (stereo unspecified)	mHTT-CaM PPI inh 51.0
O=C(c1ccccc1Cl)N1CCc2c(nc3cc[nH]n3c2=O)C1	none
Cc1ccc(C(=O)/C=C/C=C/C=C/N(C)C)o1	mHTT-CaM PPI inh 73.8
CN(C)c1ccc(NC(=O)c2ccc(Cl)cc2)cc1	none
Cc1cccc(NC(=O)Cn2nc(N3CCCC(C)C3)c3ccccc3c2=O)c1C (stereo unspecified)	none
CN1CCN(c2ccc(C(=O)c3ccc(Cl)cc3)cc2[N+](=O)[O-])CC1	mHTT-CaM PPI inh 61.7
COc1ccc(C)cc1-n1cnc2cc(C(=O)NC3CCCCC3C)ccc21 (stereo unspecified)	mHTT-CaM PPI inh 66
O=C(Cc1ccc(F)cc1)Nc1nnc(C2=COCCO2)o1	mHTT-CaM PPI inh 51
Cc1ccc(Oc2cccc(C(=O)NCc3ccc(F)cc3)c2)nn1	none
CCc1nnc(NC(=O)c2cc3c([nH]c4ccccc43)c(C)n2)s1	none
O=C(c1cccs1)N1CCCC(OCc2ccc(C(F)(F)F)cc2)C1 (stereo unspecified)	mHTT-CaM PPI inh 50.6
CCCn1c(C(=O)N(C)Cc2ccccc2)cc2sc(C)cc21	mHTT-CaM PPI inh 91.1
COc1cccc(C=C2Oc3cc(OC(=O)C(C)(C)C)ccc3C2=O)c1OC	none
COc1ccc(OCC(=O)N2CCCC2c2nc(-c3cccc(C)c3)no2)cc1 (stereo unspecified)	none
Cc1cccc(-c2cc(O)cc3sc(=O)oc23)c1	mHTT-CaM PPI inh 91.0
COc1ccc(/C=C2\CCC(C3CCCC3)C2=O)cc1 (stereo unspecified)	none
O=C(NCc1cc(F)cc(F)c1)C1CCN(c2nccn3nc(-c4ccccc4)cc23)CC1	none
COc1cccc(NC(=O)N2CCC(c3nc(C(=O)N(C)C)c(C)o3)CC2)c1	none
CC(=O)NC1=C(N2CCN(c3ccccc3)CC2)C(=O)c2ccccc2C1=O	none
Cn1nc(C(=O)NCc2ccccc2)c2c1CCN(C(=O)c1ccc(Br)o1)C2	none
COc1ccc(C2C(C#N)=C(N)Oc3n[nH]c(-c4ccc(OC)c(OC)c4)c32)cc1O (stereo unspecified)	none
Fc1cc(F)cc(CN2CCc3nc(Nc4ccc5c(c4)OCO5)ncc3C2)c1	mHTT-CaM PPI inh 73
O=C1OC(c2ccccc2)OC(=O)C1=Cc1cccs1 (stereo unspecified)	none
O=C(Nc1ccc2c(c1)OCO2)C1CCN(c2cc(N3CCCCC3)ncn2)CC1	mHTT-CaM PPI inh 56.4
COc1cc(C2CC(=O)Nc3n[nH]c(-c4ccc(Cl)cc4)c32)ccc1O (stereo unspecified)	mHTT-CaM PPI inh 100
CC(C)(C)NC(=O)N1CCC(c2cc(N)on2)CC1	none
Cc1ccccc1C(=O)Nc1cccc(N=Cc2cc(Cl)cc([N+](=O)[O-])c2O)c1	none
CC(C)C[C@@H](COCc1cccc(Cl)c1)N1CCN(C(=O)c2ccc(C(F)(F)F)cc2)CCC1=O	mHTT-CaM PPI inh 99
C=C1CCN([C@@H](CC(C)C)C(=O)NCc2cc(OC)c(OC)c(OC)c2)S(=O)(=O)c2ccccc21	none
C1CCCN(C2CCN(C3CC4CCC3C4)CC2)CC1 (stereo unspecified)	mHTT-CaM PPI inh 81.0
O=C(Nc1ccc2c(N3CCOCC3)ncnc2c1)c1ccc(Br)cc1	none
O=C1OCC2=C1C(c1ccc(F)cc1)Sc1ccccc1N2 (stereo unspecified)	none
CCOc1cc(/C=C2/C(=O)ON=C2C)ccc1OCc1ccc(Br)cc1	none
Cc1ccc(-n2nc(C)c3c2OC(N)=C(C#N)C3c2c(F)cccc2Cl)cc1 (stereo unspecified)	none
Cc1ccc(C(=O)Nc2cc(C)c3c(=O)oc4ccccc4c3n2)cc1	none
CCOc1ccc(NC(=O)C2CC(=O)N(CCc3c[nH]c4ccc(Cl)cc34)C2)cc1 (stereo unspecified)	mHTT-CaM PPI inh 99.3
CCN(CC)S(=O)(=O)c1ccc2[nH]cc(C(=O)NCCCN3CCCC3=O)c(=O)c2c1	mHTT-CaM PPI inh 51.0
O=C(Nc1ccc(N2CCOCC2)cc1)c1ccccc1F	none
CC(=O)CC1c2cc(F)ccc2C=C(c2ccsc2)N1c1ccc(C#CC2(O)CCCCC2)cc1 (stereo unspecified)	none
CCCc1ccc(OCC(O)CN2CCCC2)cc1 (stereo unspecified)	none
COC(CN(C)S(=O)(=O)c1cc(Br)cc2c1N(C(=O)C1CC1)CC2)OC	none
